Rows were chosen to be rich in hits. Some 21% of all compounds tested hit in one or more screens of this group.
Pf growth 96h: P. falciparum growth inhibition at 96 hour, primary screen for plastid delayed-death inhibitors. P. falciparum luciferase reporter growth, 96 h. Potency, µM (top dose mostly 28.7 µM), for inactives: at the top dose activity change, negative = inhibition, most hits filed as inhibitors. 320,000 compounds, 6.9% hits. AID 504834; further: potency means the concentration at half of the fitted maximal effect; on the % scale 0 is the no-effect control and ±100 the full control effect
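Plates of compound plus infected erythrocytes (2% hematocrit, 0.05% parasitemia final) incubate 96 hours, 37 C, 5% CO2. Detection reagent added; reduced luminescence from the parasites' luciferase reporter flags inhibition.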
CHX counter: affects cycloheximide protein synthesis inhibition readout, counter-screen; cell reporter, cycloheximide protein synthesis inhibition counterscreen; max response, %; 300,000 compounds, 12% hits; AID 2314; in the data active means max response mostly above about 13%, no sharp cut-off; inactive means mostly below about 14%; further: read at 38.3 µM for the half of the compounds with a filed dose; 0% is about no effect
Shiga inhibitor: Shiga toxin inhibition | Vero cells, Shiga toxin protein synthesis inhibition reporter | inhibition, % at 38.7 µM | 290,000 compounds, 9.2% hits; in the data active means inhibition mostly above about 28%, no sharp cut-off; inactive means mostly below about 43%; further: 0% is about no effect
NS1 function inh: blocks influenza NS1 protein function; AID 2326; Potency, µM (titrated, usually from 46.1 µM), without a hit: at the highest dose activity, positive = more growth; 270,000 compounds, 0.4% hits; calls by dose curve; further: potency means the concentration at half of the fitted maximal effect; actives are rising curves; nearly all actives have a fitted effect of over 50% in size
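In this qHTS, NS1 from influenza A is expressed in budding yeast, where it slows growth. Cells are switched from glucose to 2% galactose medium (pH 6.0, -URA), treated with compound, and growth recovery is read at OD600.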
Pf growth 48h: P. falciparum growth inhibition at 48 hours (one generation) | P. falciparum luciferase growth in erythrocytes, 48 h | Potency, µM (doses to about 28.7 µM), without a hit: at the highest dose activity change, negative = inhibition, actives largely listed as inhibitors | 310,000 compounds, 5.9% hits; further: potency means the concentration at half of the fitted maximal effect; on the % scale 0 is the no-effect control and ±100 the full control effect
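Cell-based growth assay: transgenic P. falciparum expressing firefly luciferase, cultured in red cells within RPMI 1640 containing 0.5% w/v Albumax, 24 mM bicarbonate and gentamycin. A drop in luciferase activity indicates inhibition.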
Numbers without * were called inactive; i = inactive; u = inconclusive; x = no result shown. Unless noted, the call rests on the fitted dose curve; in most records, active means well fitted inhibition curve with a large enough effect; inconclusive means small, poorly fitted or top-dose-only effect, or another doubt; inactive means no such curve, though single readings can be large or run the other way.

SMILES | Pf growth 96h | CHX counter | Shiga inhibitor | NS1 function inh | Pf growth 48h
COc1ccccc1C(CNC(=O)c1cccc(S(=O)(=O)Nc2ccc(C)cc2)c1)N1CCCC1 (configuration not stated) | 15µM* | x | x | x | 13µM*
CCn1c(=O)c(C(=O)CN2CCN(S(=O)(=O)c3cc(C)ccc3C)CC2)c(N)n(Cc2ccccc2)c1=O | 13µM* | -7 | -3 | 3% | u
COc1ccc(C(=O)Nc2cccc(C(=O)NCc3ccco3)c2)cc1 | 9% | 12* | 21 | -2% | 36%
CCOC(=O)c1c2ccccc2[n+]([O-])n1[C@@H](C)C(N)=O | 54% | x | x | x | -22%
CC(C)=CC(=O)OCC(=O)NC1CCCc2ccccc21 (configuration not stated) | -15% | 11 | 18 | -2% | -7%
O=C(COc1ccc(Cl)cc1Cl)N1CCCCCC1 | 53% | 28 | 22 | -9% | x
Cc1cccc(NC(=S)N2CCN(S(=O)(=O)c3cccc(F)c3)CC2)c1 | u | 9 | 6 | x | 13µM*
O=C(NCc1ccco1)c1csc(Nc2ccccc2Cl)n1 | -5% | 8 | 20 | -39% | -10%
CCCCCCn1c(N)c(C(=O)NCCN2CCOCC2)c2nc3ccccc3nc21 | u | -3 | -4 | -49% | 9.3µM*
CCCNC(=O)N1[C@H]2CC[C@@H]1C(C(=O)OC)=C(c1ccc(F)cc1F)C2 | 29% | x | x | x | 39%
COc1ccc(OC)c(C2=C/C(=C/c3ccccn3)C(=O)O2)c1 | 5.2µM* | -1 | -9 | x | u
O=C(Nc1ncc(Cc2cccc(Cl)c2Cl)s1)C1CCCO1 (configuration not stated) | 8% | 47* | 101* | -5% | 68%
c1csc(-c2nc3nc4ccccc4nc3n2Cc2ccc3c(c2)OCO3)c1 | 17% | 12* | 33* | -14% | u
Cc1ccc(-c2nc3ncccc3o2)cc1NC(=O)C(C)(C)C | 0% | -3 | -6 | 8% | 2%
COc1cc(NC(=O)C2CCCCC2)c(OC)cc1NC(=O)CCC(=O)NCc1ccco1 | 222% | 4 | 6 | 3% | 0%
CN1N=C(C(=O)N2CCc3c([nH]c4ccccc34)C2c2ccccc2Cl)CCC1=O (configuration not stated) | 10µM* | 43* | 74* | 8% | 1.7µM*
Cc1nc2ccc(NC(=O)Cc3ccsc3)cc2s1 | 110% | 28* | 25 | -1% | x
CC1(C)Cc2c(C#N)c(N3CCN(C(=O)c4ccccc4)CC3)nc(Cc3ccccc3)c2CO1 | x | -1 | -9 | -1% | u
COc1ccc(CN(CCC(c2ccccc2)C2CCOC(C)(C)C2)C(C)=O)cc1 (configuration not stated) | -1% | -3 | -8 | -18% | 13µM*
CCN(CC)CC(=O)Nc1cccc(S(=O)(=O)N2CCCC2)c1 | -4% | -3 | -4 | 7% | 103%
CC(C)NS(=O)(=O)c1ccc(NCCCn2ccnc2)c([N+](=O)[O-])c1 | -18% | 2 | 14 | 4% | -7%
Cc1ccc2c(c1N)C(=O)c1ccccc1C2=O | 159% | x | x | x | 80%
CCc1nc(SCC(=O)Nc2cccc3ccccc23)[nH]c(=O)c1C | -14% | -5 | -8 | 10% | 0%
COc1ccccc1/C=N/n1c(N)c(S(=O)(=O)c2cccs2)c2nc3ccccc3nc21 | x | 12 | 10 | 9% | 6.6µM*
O=C1CCCN1CCCNC(=S)Nc1ccc(Cl)cc1Cl | 12% | 8 | 13 | x | 27%
SMILES | Pf growth 96h | CHX counter | Shiga inhibitor | NS1 function inh | Pf growth 48h
CC1CC2(C)Oc3ccccc3CC2C(C)C1CNCCCN(C)C (configuration not stated) | u | -2 | -23 | x | u
CCOc1cc2c(cc1OCC)-n1cccc1C(c1ccc(C)cc1C)NC2 (configuration not stated) | -11% | 0 | -3 | -3% | u
Cn1cnnc1SCC(=O)Nc1ccc(Br)cc1F | x | -3 | -3 | 0% | 15%
CCOC(=O)CSc1nc2sc3c(c2c(=O)n1-c1ccccc1)CCN(C)C3 | -26% | 2 | x | 23% | 4.7µM*
Cc1c(/C=N/NC(=O)c2cccnc2)c2ccccc2n1Cc1ccccc1 | -25% | 18 | 17 | x | u
O=C1CN(C(=O)COC(=O)c2cccs2)c2ccccc2N1 | 28% | x | x | x | 9%
CNC(=O)/C(C#N)=C\c1ccc(CNS(=O)(=O)c2ccccc2)o1 | u | -1 | -7 | 14% | -7%
COc1cc(C(=O)N/N=C(\c2ccccc2)c2ccccn2)cc(OC)c1OC | 9.3µM* | -8 | -13 | 4% | 0.93µM*
CN(CCCNC(=O)CSc1cc(=O)n(C)c2ccc(Cl)cc12)Cc1ccccc1 | -6% | -1 | 3 | x | -7%
CCc1nc2c(c(=O)c3ccccc3n2C)c(=O)n1C1CCCCCC1 | u | 6 | -9 | -5% | u
CCOC(=O)c1sc(N/N=C/c2ccc(N(C)C)cc2)nc1C | u | 6 | 9 | 13% | -22%
COc1ccc(C2CC(=O)c3ccccc3O2)cc1 (configuration not stated) | 239% | 41* | 25 | -30% | 301%
COC(=O)c1ccc(N/C=C/C(=O)c2ccccc2)cc1 | 13µM* | 43* | 48* | -11% | 161%
COc1ccc(-n2c(O)c(Cc3ccccc3)c(=O)n3nc(-c4ccccc4)c(=O)cc23)cc1 | -3% | 11* | 13 | 13% | 1%
CC(C)=CC1C(C(=O)Nc2ccc(Br)cn2)C1(C)C (configuration not stated) | x | -2 | 13 | -47% | u
O=C(COC(=O)CCC(=O)c1cccs1)NC(=O)c1ccc(OC(F)F)cc1 | 62% | -2 | -9 | x | -4%
Cc1nnc(SCC(=O)Nc2nc3ccccc3s2)n(N)c1=O | 50% | -2 | -3 | 15% | -7%
COc1ccc2c(c1OC)c(=O)n1c3ccc(OC(C)C(=O)NCCN4CCOCC4)cc3c3ccnc2c31 (configuration not stated) | 3.7µM* | -3 | -5 | -35% | u
c1ccc(N2CCN(c3ccccc3)C2c2cccnc2)cc1 | 482% | 26* | 48* | -6% | 3.7µM*
O=C(CCc1nc(-c2ccccc2)no1)NCC1CCCO1 (configuration not stated) | u | 11 | 63 | -12% | 20%
COc1ccc(/C=N/NC(N)=S)cc1OC(=O)c1ccccc1 | 3% | 6 | -32 | 12% | x
Cc1cc(C(=O)COC(=O)c2ccc[nH]c2=O)c(C)n1-c1ccc(F)cc1 | 97% | 39* | 76* | -16% | 126%
COc1ccc(-n2cc(CN(C)C(C)c3ccncn3)c(-c3cccc(F)c3)n2)cc1 (configuration not stated) | 8% | 3 | 2 | -4% | 10µM*
O=C1C(=Cc2cccs2)C(=O)c2ccccc21 | 2% | 46* | 28 | -23% | 2%
COC(=O)c1ccccc1NC(=O)c1cc(-c2ccc(OC)c(OC)c2)on1 | x | x | x | 12% | x
CC(NC(=O)CSc1nnc(-c2cc3cc(Cl)ccc3o2)n1C)c1ccccc1 (configuration not stated) | 4.7µM* | 6 | 19 | -18% | u
Cc1cccc(CSc2ncnc3ccccc23)c1 | 43% | 22* | 62* | x | 16%

From PubChem BioAssay
